This is a sample that favours compounds with a hit; in the whole collection about 1.1% have one here.
PGK inhibitor: blocks T. brucei phosphoglycerate kinase | PGK/GAPDH coupled, Kinase-Glo luminescence, 60 min | 0.043% of 380,000 active | AID 602233 | P07378 | Potency, µM (highest dose often 57.5 µM), most hits filed as inhibitors; also: nearly all actives have a fitted effect of over 60% in size
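Recombinant glycosomal PGK reaction used 1,3-bisphosphoglycerate generated in-well by GAPDH (100nM final) in 100mM TEA pH 7.6, 5mM MgCl2, 0.01% Tween-20. After 60 minutes at room temperature, ATP was read by Kinase-Glo Plus luminescence end-point.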
Tb PFK inh: T. brucei PFK enzyme inhibition. AID 485367. T. brucei PFK, ADP-Glo luminescence. Potency, µM (top dose mostly 57.5 µM), hits mostly inhibitors. 0.17% of 330,000 active. O15648; also: nearly all actives have a fitted effect of over 60% in size
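Activity is normalized to no-enzyme wells (full inhibition) and 1.25 nM enzyme wells (no inhibition). Reaction: 0.5 mM F6P, 0.1 mM ATP, 45 min RT, ADP-Glo luminescence; concentration-response curves fitted and classed by quality.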
VDR inhibitor: blocks the human vitamin D receptor | P11473 | VDR-SRC2-3 peptide fluorescence polarization, 2 h | Potency, µM, most hits filed as inhibitors | 0.93% of 400,000 active
Target sequence (P11473 whole entry, looked up): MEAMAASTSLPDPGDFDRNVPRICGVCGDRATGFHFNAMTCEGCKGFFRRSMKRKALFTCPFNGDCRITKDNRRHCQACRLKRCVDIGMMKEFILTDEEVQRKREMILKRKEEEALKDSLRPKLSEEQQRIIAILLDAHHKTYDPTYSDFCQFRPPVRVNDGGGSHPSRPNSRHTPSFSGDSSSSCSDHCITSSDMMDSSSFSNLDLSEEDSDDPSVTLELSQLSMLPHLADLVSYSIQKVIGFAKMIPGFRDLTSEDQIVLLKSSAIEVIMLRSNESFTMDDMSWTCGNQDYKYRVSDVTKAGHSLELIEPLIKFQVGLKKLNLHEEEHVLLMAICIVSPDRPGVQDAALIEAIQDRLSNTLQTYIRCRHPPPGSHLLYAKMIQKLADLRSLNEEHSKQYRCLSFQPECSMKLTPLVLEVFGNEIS
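The screen uses fluorescence polarization to detect compounds that interfere with recruitment of the SRC2-3 coactivator peptide to VDR; plates are read after 2 h at room temperature.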
Pin1 inh: human Pin1 inhibition. Potency, µM (highest dose often 115 µM), hits mostly inhibitors. 0.009% of 390,000 active. Q13526. Pin1 FP peptide displacement, HiFluor488, 10 min; active = well fitted inhibition curve with a large enough effect in the polarisation, with a control signal flat, not every such curve was filed as active; inconclusive = small, poorly fitted or top-dose-only effect, or effect the other way, or a change in a side signal; inactive = no such curve, though single readings can be large or run the other way; the % refers to the polarisation
Target sequence (Q13526 whole entry, looked up): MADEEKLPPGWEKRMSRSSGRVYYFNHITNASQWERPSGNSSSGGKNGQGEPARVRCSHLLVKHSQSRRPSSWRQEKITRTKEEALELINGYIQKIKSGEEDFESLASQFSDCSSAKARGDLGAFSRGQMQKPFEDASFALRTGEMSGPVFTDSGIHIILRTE
GLS inh: inhibitors of human glutaminase (GLS); AID 624170; GLS enzymatic activity, qHTS titration; Potency, µM (highest dose often 45.5 µM), usual class: inhibitors; O94925; 0.21% of 410,000 active
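Coupled fluorescence readout: glutamate oxidase/HRP/Amplex Red detect glutamate formed by hKGA from L-glutamine (1 mM solution added). Buffer 45 mM KH2PO4 pH 8.2, 0.02% Tween-20; reads at t0 and 30 min RT.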
A number is an active result; - = inactive; ? = inconclusive; . = no result given; ! = repeats disagree. Unless noted, calls follow the shape of the dose curve; as a rule, active = well fitted curve in the direction sought with a large enough effect; inconclusive = small, poorly fitted or top-dose-only effect, or another doubt; inactive = no such curve, though single readings can be large; an effect the other way counts as inactive or inconclusive.

SMILES	PGK inhibitor	Tb PFK inh	VDR inhibitor	Pin1 inh	GLS inh
Cc1cccc(-n2c(O)c(C=Nc3ccccc3)c3ccccc3c2=O)n1	-	-	32µM	-	-
Cc1ccc(C(=O)NCC(=O)NCC(c2cccs2)N(C)C)cc1C (stereo unspecified)	-	-	-	-	-
O=C(c1ccccc1)c1ccccc1N1C(=O)C=CC1=O	-	?	25µM	-	?
Cc1cccc(OCc2nc(CC(=O)Nc3ccc(C)c(C)c3)cs2)c1	-	.	-	-	-
CC1=C(C(=O)Nc2ccccc2)C(c2ccc(Br)cc2)n2nc(CCCO)nc2N1 (stereo unspecified)	-	.	-	-	-
COC(=O)CSc1ccccc1C(=O)OC	-	-	-	-	-
CN1C(=O)c2oc3ccccc3c(=O)c2C1c1ccncc1 (stereo unspecified)	-	?	79µM	-	-
COc1ccc(C2C3C=CCC(C)C3C(=O)N2Cc2ccccc2)cc1Cl (stereo unspecified)	.	.	?	-	.
CC(=O)c1c(C(C)=O)c(C)n(-c2ccc(C(=O)O)cc2)c1C	-	-	-	-	-
CCCc1nc(C(C)(C)O)c(C(=O)OCc2oc(=O)oc2C)n1Cc1ccc(-c2ccccc2-c2nn[nH]n2)cc1	.	.	-	.	-
COc1ccc(NC(=O)c2cc([N+](=O)[O-])ccc2NC(=O)CNCc2ccccn2)c(OC)c1	-	-	32µM	-	-
COc1cc(-c2coc3cc(OC)c(OC)c(OC)c3c2=O)cc(OC)c1OC	.	.	-	.	.
CCOc1cc(N2C(=O)CC3CS(=O)(=O)CC32)c(OCC)cc1NC(=O)c1ccccc1 (stereo unspecified)	-	-	?	-	22µM
O=C(Nc1ccc(SC(F)F)cc1)c1cc(-c2ccc3c(c2)OCCO3)on1	-	.	-	-	-
O=C(CSc1ccc(Cl)cc1)Nn1cnnc1	-	-	71µM	-	-
CN(Cc1ccco1)c1ncnc2ccc(-c3ccoc3)cc12	-	?	50.1µM!	-	-
COc1ccc(NC(=O)N2CC[C@@]3(CCCN(C(=O)c4ccco4)C3)C2)cc1	.	.	-	.	.
C=CCn1c(SCC(=O)Nc2ccc(N(C)C)cc2)nnc1-c1cccc(C)c1	-	-	89µM	-	-
CCCC(=O)N(c1ccc2oc3c(c2c1)CCCC3)S(=O)(=O)c1ccc(CC)cc1	-	.	-	-	-
O=C(CN1CCN(c2ccccc2O)CC1)NC(=O)NC1CCCC1	-	-	-	-	2.82µM
COc1ccc(CCNC(=O)CSc2cn(CCNC(=O)c3ccccc3F)c3ccccc23)cc1OC	-	.	-	-	-
CO/N=C(\C(=O)N[C@@H]1C(=O)N2C(C(=O)O)=C(COC(C)=O)CS[C@H]12)c1csc(N)n1	.	.	70.8µM	.	.
c1ccc(Nc2ncncc2-c2ccc3c(c2)OCO3)cc1	.	.	-	.	.
CCN(CC(=O)Nc1ccccc1C(F)(F)F)C(=O)CCc1c(C)[nH]c(=O)c(C#N)c1C	-	-	-	-	-
CC(=O)N[C@@H](CSC(=O)[C@]1([C@@H](O)C(C)C)NC(=O)[C@H](C)[C@@H]1O)C(=O)O	.	.	-	.	.
SMILES	PGK inhibitor	Tb PFK inh	VDR inhibitor	Pin1 inh	GLS inh
O=C1NC(=S)S/C1=C\c1ccc(SCc2ccco2)o1	14.1µM	-	44.7µM	?	11.2µM
CC(C)C1N=C(c2ccc3c(c2)OCO3)CC(c2ccccc2O)N1 (stereo unspecified)	-	-	79µM	-	-
N#CC1=C2SCN(c3ccccc3)CN2C(=O)CC1c1cccs1 (stereo unspecified)	-	-	?	-	-
CN(CC(=O)Nc1ccc(N2CCOCC2)cc1)Cc1c(O)ccc2ccccc12	-	-	28.2µM	-	-
CC(C(=O)N(C)C1CCS(=O)(=O)C1)N1C(=O)/C(=C/c2ccco2)SC1=S (stereo unspecified)	-	-	-	-	-
CCOC(=O)c1c(NC(=O)c2cc(-c3cccc(Cl)c3)on2)sc(C)c1C	-	.	-	-	-
O=C(c1ccc(Br)cc1)C(CN1CCOCC1)c1ccccc1 (stereo unspecified)	-	-	40µM	-	-
CC#CCC(C)[C@H](O)/C=C/C1[C@H](O)C[C@@H]2C/C(=C\CCCC(=O)O)C[C@H]12 (stereo partly specified)	.	.	.	.	-
COC(=O)C(N)Cc1ccc(O)cc1 (stereo unspecified)	-	-	-	-	-
Cn1cnc([N+](=O)[O-])c1NC(C)(C)C	-	-	-	-	-
O=c1c(Cl)c(N2CCCCC2)cnn1-c1nc2ccccc2[nH]1	?	-	-	-	-
Cc1cccc(N2C(S)=C(C#N)C(=O)NC2c2cccs2)c1 (stereo unspecified)	-	-	50.1µM	-	-
COc1cccc(O)c1O	.	.	50.1µM	.	.
Cc1ccccc1C[C@H](C(=O)O)N1C(=O)c2ccc(C(=O)O)cc2C1=O	.	?	.	-	.
O=C(CCCOc1ccc(Cl)cc1Cl)n1nnc2ccccc21	-	-	70.8µM	-	-
CCC(=O)Oc1oc(-c2ccccc2)nc1C=Nc1ccc(C)cc1	-	-	-	-	-
CC(C)CNC(=O)COC(=O)c1c2c(nc3ccccc13)/C(=C\c1cccs1)CC2	-	.	-	?	-
S=c1[nH]c(-c2ccccc2)cn1/N=C/c1ccncc1	-	?	-	?	10µM
COc1ccc(N2C(=O)c3ccccc3NC23CCCC3)cc1	-	-	-	-	-
Cc1ccccc1C1=N/C(=C/c2cccs2)C(=O)O1	.	-	-	-	-
c1ccc(CNc2oc(-c3ccccc3)nc2-c2ccccc2)cc1	.	.	14.1µM	.	.
CC(C)C[C@@H](CN)NC(=O)c1nc[nH]c1C(=O)N[C@@H](Cc1c[nH]c2ccccc12)C(=O)CNC[C@H](C)NC(=O)c1nc[nH]c1C(=O)N[C@@H](CC(=O)O)C(=O)O	-	.	-	-	?
CCOC(=O)c1c(C)oc2c1c(CN1CCN(C(=O)OCC)CC1)c(O)c1ccccc12	-	-	50.1µM	?	-
NC(=S)N/N=C/c1cn(-c2ccccc2)nc1-c1cccnc1	-	-	28.2µM	-	-
Oc1ccc(/C=N/n2c(-c3ccccc3)n[nH]c2=S)cc1	-	-	-	-	15.8µM
SMILES	PGK inhibitor	Tb PFK inh	VDR inhibitor	Pin1 inh	GLS inh
CC(C)C[C@@H](CNCC(=O)[C@H](Cc1c[nH]c2ccccc12)NC(=O)c1[nH]cnc1C(=O)N[C@@H](C)CN)NC(=O)c1nc[nH]c1C(=O)N[C@@H](CC(=O)O)C(=O)O	-	.	?	-	10µM
COCc1cc(=O)n2[nH]c(SC)nc2n1	-	-	-	-	-
O=C(O)c1ccccc1N(c1ccccc1)c1ccccc1	-	.	35µM	-	-
O=C(CN1C(=O)/C(=C/c2ccco2)SC1=S)Nc1ccc(C(=O)O)c(O)c1	28.2µM	-	-	-	22.4µM
CCN(CC)CCOC(=O)C(c1ccccc1)c1ccccc1	-	-	-	-	-
CC1=C(/C=C/C(C)=C/C=C/C(C)=C/C=C/C=C(C)/C=C/C=C(C)/C=C/C(=O)[C@]2(C)CC(O)CC2(C)C)C(C)(C)CC(O)C1 (stereo partly specified)	.	.	-	.	.
CC(=O)C1=C(c2ccccc2)NC(=O)NC1c1ccc(O)c(O)c1 (stereo unspecified)	-	-	-	-	10µM
CCOc1cccc(/C=N/NC(=O)CC2C(=O)NN=C2C)c1O (stereo unspecified)	-	-	-	-	5.62µM

High-throughput results: PubChem BioAssay, National Center for Advancing Translational Sciences (NCATS)
